High-throughput results (PubChem)
Nrf2 block: Nrf2 qHTS screen for inhibitors; 360,000 tested, 2.1% active; Potency, µM (titrated, usually from 46 µM), without a hit: at the highest dose activity change, negative = inhibition, actives largely listed as inhibitors; A549 ARE-Fluc reporter, luciferase luminescence, 18-24 h; also: % is scaled to controls: 0 for no effect and ±100 for the full control effect; nearly all actives have a fitted effect of over 60% in size
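Reporter: ARE-Fluc in A549. Exposure: 18-24 h, 37 °C, 5% CO2, 5% FBS OPTI-MEM. Readouts: fluorescent cytotoxicity (CellTiter-Fluor), then luminescent Nrf2 signal after BugLite.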
A549 viability: Nrf2 qHTS screen for inhibitors: counterscreen for cytotoxicity. A549 ARE-Fluc cells, CellTiter-Fluor viability, 18-24 h. Potency, µM (highest dose often 46 µM), for the others: at the highest dose activity change, negative = cytotoxicity, usual class: inhibitors. 390,000 tested, 0.16% active. AID 504648, 2011; also: % is scaled to controls: 0 for no effect and ±100 for the full control effect
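A549 ARE_Fluc cells in 5% FBS OPTI-MEM were exposed to compounds in concentration-response for 18-24 h at 37 deg C. Viability was read by CellTiter-Fluor fluorescence (Ex 405/Em 525) after 30 min, before the luciferase read.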
ELG1 repair inh: qHTS screen for small molecules that inhibit ELG1-dependent DNA repair in human embryonic kidney (HEK293T) cells expressing luciferase-tagged ELG1; HEK293T ELG1-luciferase reporter, luminescence, 16 h; DNA damage induced by 5-fluorouridine; Potency, µM (doses to about 46.1 µM), without a hit: at the highest dose activity change, negative = inhibition, hits mostly inhibitors; 330,000 tested, 2.3% active; AID 504467, 2011; also: % is scaled to controls: 0 for no effect and ±100 for the full control effect; nearly all actives have a fitted effect of over 55% in size
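Cells (2,000 per well) received 5-fluorouridine plus test compound or DMSO and were incubated 16 hr at 37 °C, 5% CO2. Luciferase activity was read by luminescence 30 min after ONE-Glo addition; signal suppression marked inhibition of damage-induced ELG1 function.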
Nrf2 activator: qHTS of Nrf2 Activators; AREc32 ARE-luciferase reporter (MCF7-derived line), luminescence, 24 h; Potency, µM (series often up to 46.1 µM), without a hit: top-dose activation, most hits filed as activators; 410,000 tested, 0.31% active; also: % of control where 0% means no effect; nearly all actives have a fitted effect of over 65% in size
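Luminescent ARE reporter assay in AREc32_Fluc cells: overnight plating at 37 deg C, 24 hr compound incubation, Steady-Glo added, 30 min RT before reading.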
* = called active by the depositor; ? = inconclusive; / = no result given; ! = not active in a repeat. The list is not random: actives were taken first. Their share in the collection is about 3.7%. Calls follow the shape of the dose curve; as a rule, active = well fitted curve in the direction sought with a large enough effect; inconclusive = small, poorly fitted or top-dose-only effect, or another doubt; inactive = no such curve, though single readings can be large; an effect the other way counts as inactive or inconclusive. Potency is read from the fitted curve at half-maximal effect.

SMILES	Nrf2 block	A549 viability	ELG1 repair inh	Nrf2 activator
CC(C)(C)NC(=O)NC(=O)CN1CCN(c2ncc(C(F)(F)F)cc2Cl)CC1	?	0%	7.3µM*	0%
CCCCn1nnnc1C(c1ccccc1)N1CCN(c2ccc(C)cc2)CC1 (stereo not given)	/	/	/	5%
COC(=O)CCC(=O)N1CCCC(N2CCN(c3cccc(C(F)(F)F)c3)CC2)C1 (stereo not given)	-11%	5%	-8%	0%
C/C(=N\Nc1nc(C)cc(-c2ccccc2)n1)c1cccc(N)c1	21µM*	-4%	?	2%
CC(C)(C)n1nnnc1C(c1cccs1)N1CCN(c2ccccc2)CC1 (stereo not given)	23µM*	?	1%	0%
CCOC(=O)C1=CCN(S(=O)(=O)c2ccc(C)cc2)C1c1cccc(Br)c1 (stereo not given)	/	/	/	14%
O=C(c1ccccc1F)N1CCN(c2ccc([N+](=O)[O-])c(NCc3cccnc3)c2)CC1	?	-12%	?	6%
O=C(Nc1cccc(-c2cnc3ccccc3n2)c1)c1cccc(NC(=O)c2ccco2)c1	?	?	10µM*	0%
COC(=O)c1[nH]c2ccc(C)cc2c1NC(=O)CN1CCN(C(=O)c2ccccc2)CC1	-20%	-4%	21µM*	0%
C(=C\c1ccc2nncn2c1)/c1ccccc1	/	/	/	3%
O=S(=O)(O)c1ccc(N=Nc2ccccc2)cc1	2%	-13%	1%	2%
COc1ccc(NCC(=O)Nc2ccc(C#N)cc2)cc1Cl	-34%	/	26µM*	0%
CCCN(C(=O)CSc1nnnn1-c1ccccc1OC)C1CCS(=O)(=O)C1 (stereo not given)	-10%	-1%	2%	0%
COc1cccc(N/C(=N/C(=S)Nc2ccc(C)cc2C)Nc2nc(C)cc(C)n2)c1	-8%	-13%	26µM*	3%
CCOC(=O)C(=Cc1cc(=O)c(OC)co1)C(=O)OCC	9.2µM*	15µM*	5.8µM*	-3%
CC[n+]1ccc(/C=C2\Sc3ccccc3N2CCCS(=O)(=O)[O-])c2ccccc21	-3%	-8%	-8%	2%
Cc1ccc(C)c(S(=O)(=O)N2CCCC2CNC(=O)C(=O)NCc2ccccc2C)c1 (stereo not given)	-18%	1%	15µM*	-1%
O=C(CCl)Nc1cccc(-c2cnc3ccccc3n2)c1	-17%	-22%	9.2µM*	?
CC(C)(C)c1ccc(C(=O)NCCCNC(=O)c2cccnc2)cc1	8.2µM*	-3%	?	-1%
CC(=O)Nc1cccc(NC(=O)c2cc(-c3cccnc3)nc3ccc(Br)cc23)c1	12µM*	?	?	0%
CNc1ccc(Br)cc(C(=O)/C=C/c2ccc(OC)cc2)c1=O	0%	0%	?	?
CN(C)S(=O)(=O)c1ccc(C(=O)Nc2nnc(SCC(=O)N3CCOCC3)s2)cc1	/	/	/	0%
CC(C)c1nc2sc3ccccc3c(=O)c2c(=O)n1Cc1ccccc1	26µM*	-7%	?	0%
CCN(CC)S(=O)(=O)c1cc(C(=O)Nc2cc(C)on2)ccc1Cl	13%	3%	16µM*	0%
O=C(CN1CCN(S(=O)(=O)c2ccc(Cl)s2)CC1)N1CCOCC1	6%	-11%	-14%	-1%
SMILES	Nrf2 block	A549 viability	ELG1 repair inh	Nrf2 activator
CCc1ccc(NC(=O)CSc2ccc(-c3ccccn3)nn2)cc1	21µM*	?	?	6%
CCc1nc2c(OCCn3cccc3)cccn2c1N(C=O)Cc1ccccc1	/	/	/	1%
Cc1ccc(NS(=O)(=O)c2ccc(C(=O)N3CCN(S(=O)(=O)c4ccccc4)CC3)cc2)cc1	21µM*	-25%	?	1%
O=C1CC(C(=O)Nc2ccccc2)S/C(=N\NC(=O)c2ccccc2Cl)N1 (stereo not given)	4%	5%	-1%	0%
Cc1ccc(CS(=O)(=O)c2ncc(Cl)c(C(=O)Nc3nnc(C(C)C)s3)n2)cc1	21µM*!	?	?	3%
NS(=O)(=O)c1ccc(Cc2ncc(C(F)(F)F)cc2Cl)s1	21µM*	?	-7%	12%
